Test results from PubChem BioAssay (EPA / NIEHS).
Activity calls are given as the source filed them. The calls were made as follows: active = hit-call score of the fitted dose curve at least 0.9, where 1 is the maximum; inactive = score below 0.9.

Assays:
[1] = read-out: Transforming growth factor beta 1 (TGFb1), TGFB1 (gene 7040); assay: BSK_KF3CT_TGFb1: BioMAP Diversity Plus: KF3CT Assay for Transforming growth factor beta 1 (TGFb1) Biomarker Activity (AID 2283072); settings: primary human keratinocytes with fibroblasts; actives raise or lower the signal
Procedure, shortened: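 Read-out: ELISA for TGF-b1 in keratinocyte/foreskin fibroblast human skin co-culture, 24 h after dosing; bidirectional curve fit vs DMSO baseline; gain or loss of signal scored.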

[2] = read-out: C-C motif chemokine 2 (Homo sapiens) (UniProt P13500); assay: BSK_KF3CT_MCP1: BioMAP Diversity Plus: KF3CT Assay for Monocyte Chemoattractant Protein 1 (MCP1/CCL2) Biomarker Activity (AID 2283073); settings: primary human keratinocytes with fibroblasts; actives raise or lower the signal
Procedure, shortened: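 ELISA readout of MCP-1 after 24 h chemical dosing of a human skin primary co-culture of keratinocytes and foreskin fibroblasts. Activity was fitted in both directions against DMSO.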

[3] = read-out: urokinase plasminogen activator (uPA), PLAU (gene 5328); assay: BSK_KF3CT_uPA: BioMAP Diversity Plus: KF3CT Assay for urokinase plasminogen activator (uPA) Biomarker Activity (AID 2283075); settings: primary human keratinocytes with fibroblasts; actives raise or lower the signal
Procedure, shortened: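 ELISA read-out of uPA 24 h after dosing human skin keratinocytes co-cultured with foreskin fibroblasts. Signal change fitted both ways relative to DMSO; sulforhodamine B on parallel cultures marks overt cytotoxicity.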

CD40, CD40 (gene 958) [4] = assay: BSK_LPS_CD40: BioMAP Diversity Plus: LPS Assay for CD40 Biomarker Activity (AID 2283076); settings: primary human HUVEC with PBMC; actives raise or lower the signal
Procedure, shortened: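 Cells were dosed, incubated 24 h, then assayed for CD40 by ELISA. Gain or loss of signal was analysed relative to DMSO controls. The culture paired human umbilical vein endothelium with peripheral blood mononuclear cells.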

[5] = read-out: E-selectin (Homo sapiens) (UniProt P16581); assay: BSK_LPS_Eselectin: BioMAP Diversity Plus: LPS Assay for Eselectin Biomarker Activity (AID 2283077); settings: primary human HUVEC with PBMC; actives raise or lower the signal
Procedure, shortened: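 Primary human vascular co-culture (endothelium plus PBMC) was dosed with chemical, then E-selectin quantified by ELISA at 24 h. Endpoint values derive from bidirectional curve fitting relative to DMSO.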

[6] = read-out: Interleukin-8 (IL8), CXCL8 (gene 3576); assay: BSK_LPS_IL8: BioMAP Diversity Plus: LPS Assay for Interleukin-8 (IL8) Biomarker Activity (AID 2283078); settings: primary human HUVEC with PBMC; actives raise or lower the signal
Procedure, shortened: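 Readout is IL-8 by ELISA, taken 24 h after compounds were added to LPS-stimulated endothelial/PBMC co-cultures. Both increases and decreases relative to DMSO control were scored through bidirectional fitting.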

[7] = BSK_LPS_SRB: Viability Assessment in the BioMAP Diversity Plus: LPS Assay (AID 2283079); settings: primary human HUVEC with PBMC;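 also: total protein by sulforhodamine B absorbance as a cytotoxicity measure; measured one day after compound addition; fitted in both directions against DMSO so loss or gain of signal counts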
Procedure, shortened: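 Readout is SRB absorbance at 560 nm (0.1% stain, TCA-fixed parallel cultures) as a total-protein cytotoxicity measure. Cells: primary human umbilical vein endothelium plus peripheral blood mononuclear cells, 24 h after chemical exposure; DMSO served as baseline.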

[8] = read-out: Interleukin-1 alpha (IL1a), IL1A (gene 3552); assay: BSK_LPS_IL1a: BioMAP Diversity Plus: LPS Assay for Interleukin-1 alpha (IL1a) Biomarker Activity (AID 2283080); settings: primary human HUVEC with PBMC; actives raise or lower the signal
Procedure, shortened: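 ELISA read-out of IL-1 alpha from a human primary vascular co-culture (endothelium plus PBMC) under LPS, sampled 24 hours post-dosing. Activity was fitted in both directions relative to DMSO controls.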

[9] = read-out: Macrophage colony-stimulating factor (MCSF), CSF1 (gene 1435); assay: BSK_LPS_MCSF: BioMAP Diversity Plus: LPS Assay for Macrophage colony-stimulating factor (MCSF) Biomarker Activity (AID 2283083); settings: primary human HUVEC with PBMC; actives raise or lower the signal
Procedure, shortened: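 ELISA readout of M-CSF after 24 h compound exposure in a human endothelial/PBMC co-culture. Activity, in either direction, is fitted relative to DMSO vehicle.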

[10] = read-out: Tissue Factor, F3 (gene 2152); assay: BSK_LPS_TissueFactor: BioMAP Diversity Plus: LPS Assay for Tissue Factor Biomarker Activity (AID 2283084); settings: primary human HUVEC with PBMC; actives raise or lower the signal
Procedure, shortened: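 ELISA signal for cell-surface Tissue Factor (CD142) was read 24 h after compound dosing of an LPS-stimulated human endothelial–PBMC primary co-culture. Gain or loss of signal was scored relative to DMSO.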

[11] = read-out: Tumor necrosis factor (Homo sapiens) (UniProt P01375); assay: BSK_LPS_TNFa: BioMAP Diversity Plus: LPS Assay for Tumour Necrosis Factor alpha (TNFa) Biomarker Activity (AID 2283085); settings: primary human HUVEC with PBMC; actives raise or lower the signal;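 as to AC50: TNFa protein level quantified by ELISA in the co-culture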
Procedure, shortened: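 HUVEC/PBMC co-culture, LPS-stimulated; 24 h post-dose; TNFa by ELISA; gain or loss of signal fitted bidirectionally vs DMSO baseline.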

[12] = read-out: Vascular cell adhesion molecule 1 (VCAM1), VCAM1 (gene 7412); assay: BSK_LPS_VCAM1: BioMAP Diversity Plus: LPS Assay for Vascular cell adhesion molecule 1 (VCAM1) Biomarker Activity (AID 2283086); settings: primary human HUVEC with PBMC; actives raise or lower the signal
Procedure, shortened: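 ELISA read-out of VCAM-1 at 24 h post-dosing in an LPS-driven HUVEC/PBMC primary human co-culture; gain or loss of signal fitted bidirectionally against DMSO baseline. Cytotoxicity tracked in parallel cultures by SRB total-protein staining.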

CD38, CD38 (gene 952) = assay: BSK_SAg_CD38: BioMAP Diversity Plus: SAg Assay for CD38 Biomarker Activity (AID 2283087); settings: primary human HUVEC with PBMC; actives raise or lower the signal
Procedure, shortened: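 Measures CD38 on a human endothelial/PBMC co-culture driven by SEB and TSST-1, 24 h after compound exposure, using ELISA with fluorescence detection; DMSO defines baseline for bidirectional curve fitting.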

CD40, CD40 (gene 958) [13] = assay: BSK_SAg_CD40: BioMAP Diversity Plus: SAg Assay for CD40 Biomarker Activity (AID 2283088); settings: primary human HUVEC with PBMC; actives raise or lower the signal
Procedure, shortened: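 Compounds were dosed onto a human primary endothelial–PBMC co-culture, and after 24 h CD40 was quantified by ELISA using a fluorescence signal. Activity in either direction was fitted relative to DMSO.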

CD69, CD69 (gene 969) = assay: BSK_SAg_CD69: BioMAP Diversity Plus: SAg Assay for CD69 Biomarker Activity (AID 2283089); settings: primary human HUVEC with PBMC; actives raise or lower the signal;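 as to AC50: cell surface CD69 protein quantified by ELISA with fluorescence detection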
Procedure, shortened: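 Primary human vascular co-culture (umbilical vein endothelium with peripheral blood mononuclear cells) exposed to test chemical for 24 h. CD69 levels quantified by fluorescence ELISA; DMSO served as negative control for bidirectional fitting.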

[14] = read-out: Monocyte Chemoattractant Protein-1 (MCP1), CCL2 (gene 6347); assay: BSK_SAg_MCP1: BioMAP Diversity Plus: SAg Assay for Monocyte Chemoattractant Protein-1 (MCP1) Biomarker Activity (AID 2283090); settings: primary human HUVEC with PBMC; actives raise or lower the signal
Procedure, shortened: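 Values derive from bidirectional fitting of ELISA-measured MCP1 against DMSO controls. Readings were taken 24 h after dosing human vascular endothelial cells co-cultured with peripheral blood mononuclear cells under superantigen stimulation.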

[15] = read-out: E-selectin (Homo sapiens) (UniProt P16581); assay: BSK_SAg_Eselectin: BioMAP Diversity Plus: SAg Assay for Eselectin Biomarker Activity (AID 2283091); settings: primary human HUVEC with PBMC; actives raise or lower the signal
Procedure, shortened: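 Co-culture: HUVEC + PBMC. Dose compound; 24 h. ELISA for E-selectin. Bidirectional fit vs DMSO.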

[16] = read-out: Monocyte Chemoattractant Protein-1 (MCP1), CCL2 (gene 6347); assay: BSK_LPS_MCP1: BioMAP Diversity Plus: LPS Assay for Monocyte Chemoattractant Protein-1 (MCP1) Biomarker Activity (AID 2283081); settings: primary human HUVEC with PBMC; actives raise or lower the signal;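 as to AC50: secreted MCP-1 protein quantified by ELISA in culture supernatant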
Procedure, shortened: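 Human endothelial–PBMC co-cultures were dosed with chemical, then LPS-driven MCP-1 levels were quantified by ELISA at 24 h. Activity in either direction was fitted versus DMSO negative control.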

[17] = BSK_LPS_PGE2: BioMAP Diversity Plus: LPS Assay for Prostaglandin E2 (PGE2) Biomarker Activity (AID 2283082); settings: primary human HUVEC with PBMC; actives raise or lower the signal;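 as to AC50: secreted prostaglandin E2 measured by ELISA in LPS-stimulated co-culture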
Procedure, shortened: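 ELISA read-out of PGE2 from human umbilical vein endothelial cells co-cultured with peripheral blood mononuclear cells under LPS, 24 h post-dose. Gain or loss of signal scored relative to DMSO baseline.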

Chain of E-selectin (Homo sapiens) (P16581 whole entry, looked up): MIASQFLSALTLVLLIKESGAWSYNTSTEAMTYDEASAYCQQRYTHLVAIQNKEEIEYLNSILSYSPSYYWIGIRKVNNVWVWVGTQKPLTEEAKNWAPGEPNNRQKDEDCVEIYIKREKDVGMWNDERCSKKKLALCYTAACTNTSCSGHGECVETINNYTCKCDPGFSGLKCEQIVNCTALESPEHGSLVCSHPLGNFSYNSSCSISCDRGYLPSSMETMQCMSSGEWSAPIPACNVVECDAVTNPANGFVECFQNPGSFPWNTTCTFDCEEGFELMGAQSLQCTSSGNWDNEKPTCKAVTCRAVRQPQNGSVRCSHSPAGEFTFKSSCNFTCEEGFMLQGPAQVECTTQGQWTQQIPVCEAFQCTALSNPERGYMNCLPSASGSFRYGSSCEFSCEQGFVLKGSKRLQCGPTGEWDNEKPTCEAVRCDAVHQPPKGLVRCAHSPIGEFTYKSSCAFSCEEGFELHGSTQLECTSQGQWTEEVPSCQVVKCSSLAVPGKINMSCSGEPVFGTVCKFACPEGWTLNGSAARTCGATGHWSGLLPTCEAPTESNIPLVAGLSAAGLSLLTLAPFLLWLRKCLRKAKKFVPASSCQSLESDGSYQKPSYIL
Chain of Tumor necrosis factor (Homo sapiens) (P01375 whole entry, looked up): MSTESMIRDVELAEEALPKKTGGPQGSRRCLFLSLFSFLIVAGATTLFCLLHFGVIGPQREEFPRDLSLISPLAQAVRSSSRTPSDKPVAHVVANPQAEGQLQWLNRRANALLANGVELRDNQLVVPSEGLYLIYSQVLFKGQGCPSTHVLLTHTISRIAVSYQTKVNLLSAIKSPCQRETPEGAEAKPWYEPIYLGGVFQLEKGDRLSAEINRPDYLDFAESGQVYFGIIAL

## C[Si]1(C)O[Si](C)(C)O[Si](C)(C)O[Si](C)(C)O1
[1]
  outcome: inactive
[2]
  outcome: inactive
[3]
  outcome: inactive
CD40, CD40 (gene 958) [4]
  outcome: inactive
[5]
  outcome: inactive
[6]
  outcome: inactive
[7]
  outcome: inactive
[8]
  outcome: inactive
[9]
  outcome: inactive
[10]
  outcome: inactive
[11]
  outcome: inactive
[12]
  outcome: inactive
CD38, CD38 (gene 952)
  outcome: inactive
CD40, CD40 (gene 958) [13]
  outcome: inactive
CD69, CD69 (gene 969)
  outcome: inactive
[14]
  outcome: inactive
[15]
  outcome: inactive

## CC(=O)OC/C=C(\C)CCC=C(C)C
[1]
  outcome: inactive
[2]
  outcome: inactive
[3]
  outcome: inactive
CD40, CD40 (gene 958) [4]
  outcome: inactive
[5]
  outcome: inactive
[6]
  outcome: inactive
[7]
  outcome: inactive
[8]
  outcome: inactive
[16]
  outcome: inactive
[9]
  outcome: inactive
[10]
  outcome: inactive
[11]
  outcome: inactive
[12]
  outcome: inactive
CD38, CD38 (gene 952)
  outcome: inactive
[14]
  outcome: inactive
[15]
  outcome: inactive

## Nc1ccc(S(=O)(=O)c2ccc(N)cc2)cc1
[1]
  outcome: inactive
[2]
  outcome: inactive
[3]
  outcome: inactive
CD40, CD40 (gene 958) [4]
  outcome: inactive
[5]
  outcome: inactive
[6]
  outcome: inactive
[7]
  outcome: inactive
[8]
  outcome: inactive
[17]
  outcome: inactive
[9]
  outcome: inactive
[10]
  outcome: inactive
[11]
  outcome: inactive
[12]
  outcome: inactive
CD38, CD38 (gene 952)
  outcome: inactive
[14]
  outcome: inactive
[15]
  outcome: inactive

## C1CCC(SSC2CCCCC2)CC1
[1]
  AC50: 5.33 µM (active)
[2]
  outcome: inactive
[3]
  outcome: inactive
CD40, CD40 (gene 958) [4]
  outcome: inactive
[5]
  outcome: inactive
[6]
  outcome: inactive
[7]
  outcome: inactive
[8]
  outcome: inactive
[16]
  AC50: 20 µM (active)
[9]
  outcome: inactive
[10]
  outcome: inactive
[11]
  AC50: 32.5 µM (active)
[12]
  AC50: 20 µM (active)
CD38, CD38 (gene 952)
  AC50: 20 µM (active)
CD69, CD69 (gene 969)
  AC50: 20 µM (active)
[14]
  outcome: inactive
[15]
  AC50: 32.7 µM (active)

## O=C(O)Cc1ccccc1Nc1c(Cl)cccc1Cl
[1]
  outcome: inactive
[2]
  AC50: 8.68 µM (active)
[3]
  outcome: inactive
CD40, CD40 (gene 958) [4]
  outcome: inactive
[5]
  outcome: inactive
[6]
  outcome: inactive
[7]
  outcome: inactive
[8]
  outcome: inactive
[17]
  AC50: 0.291 µM (active)
[9]
  AC50: 16.6 µM (active)
[10]
  outcome: inactive
[11]
  AC50: 20 µM (active)
[12]
  outcome: inactive
CD38, CD38 (gene 952)
  outcome: inactive
[14]
  outcome: inactive
[15]
  outcome: inactive

## CC=Cc1ccc(O)c(OC)c1
[1]
  outcome: inactive
[2]
  outcome: inactive
[3]
  outcome: inactive
CD40, CD40 (gene 958) [4]
  outcome: inactive
[5]
  outcome: inactive
[6]
  outcome: inactive
[7]
  outcome: inactive
[8]
  outcome: inactive
[16]
  outcome: inactive
[9]
  outcome: inactive
[10]
  AC50: 2.82 µM (active)
[11]
  outcome: inactive
[12]
  outcome: inactive
CD38, CD38 (gene 952)
  outcome: inactive
CD40, CD40 (gene 958) [13]
  outcome: inactive
CD69, CD69 (gene 969)
  outcome: inactive
[14]
  outcome: inactive
[15]
  outcome: inactive

## CCCCCCCCCCCCCCCC
[1]
  outcome: inactive
[2]
  outcome: inactive
[3]
  outcome: inactive
CD40, CD40 (gene 958) [4]
  outcome: inactive
[5]
  outcome: inactive
[6]
  outcome: inactive
[7]
  outcome: inactive
[8]
  outcome: inactive
[17]
  outcome: inactive
[9]
  outcome: inactive
[10]
  outcome: inactive
[11]
  outcome: inactive
[12]
  outcome: inactive
CD38, CD38 (gene 952)
  outcome: inactive
CD40, CD40 (gene 958) [13]
  outcome: inactive
[14]
  outcome: inactive
[15]
  outcome: inactive

## CC1(C)CC(N=C=O)CC(C)(CN=C=O)C1 (centres undefined)
[1]
  outcome: inactive
[2]
  outcome: inactive
[3]
  outcome: inactive
CD40, CD40 (gene 958) [4]
  outcome: inactive
[5]
  outcome: inactive
[6]
  outcome: inactive
[7]
  outcome: inactive
[8]
  outcome: inactive
[16]
  outcome: inactive
[9]
  outcome: inactive
[10]
  outcome: inactive
[11]
  outcome: inactive
[12]
  outcome: inactive
CD38, CD38 (gene 952)
  outcome: inactive
CD69, CD69 (gene 969)
  outcome: inactive
[14]
  outcome: inactive
[15]
  outcome: inactive
